Measured values from PubChem BioAssay AID1963320 (National Center for Advancing Translational Sciences (NCATS), 2024).
Hit rate of the full screen: of about 1,300 compounds, about 560 (43%) were called active. Not shown: some 39% with an inconclusive outcome. Calls follow the shape of the dose curve; as a rule, active = well fitted inhibition curve with a large enough effect; inconclusive = small, poorly fitted or top-dose-only effect; inactive = flat fitted curve, though single readings scatter. The set was probably picked from earlier hits. Only a sample is shown.

Target: Luciferin 4-monooxygenase (Photinus pyralis) (UniProt P08659)
Experiment: Firefly luciferase (FLuc-C-HiBiT) enzymatic inhibition screen - Functional assay
Details: purified FLuc-C-HiBiT enzyme, luciferin luminescence; series mostly up to 32.7 µM
From the text: PI: James Inglese Ph.D. National Center for Advancing Translational Sciences (NCATS), National Institute of Health (NIH), Maryland Discovery and optimization of novel protein-binding ligands underlies many of the methods and applications of biology, drug discovery, clinical diagnostics, and environmental toxicology. Assays for detecting the interaction of, for example, a molecule with a macromolecular target also referred to here as the target of interest (TOI) is dependent on a compatible output technology. Depending on the nature and knowledge surrounding the TOI, whether a receptor, enzyme, regulatory subunit or scaffold, or a sequence-defined nucleic acid folded into a complex tertiary structure, assay strategies can vary widely. Here we exploit ligand-biased changes in the structural dynamics of the target protein to control reporter alpha complementation allowing a non-competitive, non-functional, non-separation measure of ligand-target interaction. […] Secondly, we show the specificity and sensitivity of the SDR for the Abelson tyrosine kinase (ABL1) compared to the serine/threonine protein kinase A, using an enriched chemical library of 128 compounds selected, in part, for activity annotated with ABL1 kinase activity using the Pharos database (3). References: (1) A. S. Dixon et al., NanoLuc Complementation Reporter Optimized for Accurate Measurement of Protein Interactions in Cells. ACS Chem Biol 11, 400-408 (2016). […] Chemistry & Biology, 19, 1060 - 1072 (2012). (3) K. J. Kelleher et al., Pharos 2023: an integrated resource for the understudied human proteome. Nucleic Acids Res 51, D1405-D1416 (2023).
1. Reagent. Dispense 4 uL FLuc-C-HiBiT enzyme-buffer solution per well at a final enzyme concentration of 10 nM with or without 10 uM ATP into columns 2-48 of white, solid bottom medium bind 1536-well plates (Greiner Bio-One) by BioRaptr 2. Dispense respective buffer without enzyme at 4 uL/well in column 1 of assay plates. 2. Compounds. Library compounds and PTC124 control added at 23 nL per well, transfer by Pin Tool. 3. Incubation. Incubate enzyme and compounds at room temperature for >30 min, protect from light. 4a. Reagent. (Functional assay) Add 3 uL of D-luciferin substrate at final (KM) concentration of 10 uM/well of assay plates for FLuc enzymatic assay, in the presence of ATP. 5. Incubation. Incubate enzyme and substrate or detection reagent at room temperature for 5-10 min, protect from light. 6a. Detector. Functional assay measured using CCD-based camera (ViewLux) with settings as follows: Exposure, 10 sec; Gain, High; Speed, Slow; Binning, 2X. REFERENCES: Inglese J, Shamu CE and Guy RK, Reporting data from high throughput screening of small molecule libraries, Nature Chemical Biology, 2007, 3(8): 438-441. doi.org/10.1038/nchembio0807-438.
Also: nearly all actives have a fitted effect of over 70% in size.
Potency is read from the fitted curve at half-maximal effect.

Chain of Luciferin 4-monooxygenase (Photinus pyralis) (P08659 whole entry, looked up): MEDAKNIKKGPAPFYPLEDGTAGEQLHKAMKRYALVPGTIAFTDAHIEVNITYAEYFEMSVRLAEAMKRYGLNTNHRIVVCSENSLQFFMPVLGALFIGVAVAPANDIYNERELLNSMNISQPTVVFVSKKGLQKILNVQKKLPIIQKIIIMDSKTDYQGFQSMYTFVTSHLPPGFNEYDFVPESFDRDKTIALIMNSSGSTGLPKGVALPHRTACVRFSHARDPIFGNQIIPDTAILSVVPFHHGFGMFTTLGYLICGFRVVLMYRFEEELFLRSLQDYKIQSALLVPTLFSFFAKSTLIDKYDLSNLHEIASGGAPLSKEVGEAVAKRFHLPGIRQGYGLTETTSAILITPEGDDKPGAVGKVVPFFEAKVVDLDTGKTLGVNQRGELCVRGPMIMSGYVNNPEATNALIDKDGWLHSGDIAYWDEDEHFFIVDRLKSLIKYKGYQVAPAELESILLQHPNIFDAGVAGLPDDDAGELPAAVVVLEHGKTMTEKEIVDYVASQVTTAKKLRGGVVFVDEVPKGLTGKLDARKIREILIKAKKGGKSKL

Compound	Potency
CC(C)C(=O)Nc1cc(-c2nc3ccccc3s2)ccc1Cl	inactive
Cc1cccc(C(=O)Nc2ccc(-c3nc4ccccc4s3)c(C)c2)c1	9.89 µM (active)
CN1CCN(C[C@@H]2CN(C(=O)CCCc3ccccc3)C[C@@H]2CO)CC1	inactive
CCOC(=O)C1CCN(C(=O)c2cccc3c2CCN3C(=O)Nc2ccccc2)CC1	1.76 µM (active)
O=C(CSc1ccc(F)cc1)Nc1ccccc1-c1nc2ccccc2s1	inactive
Cc1ccc(CSc2nc3cccnc3n2Cc2ccc(C(=O)NC3CC3)cc2)cc1	0.394 µM (active)
Cc1nn(-c2ccc(C(C)C)cc2)c(C)c1[C@@H]1C=C[C@@H](NC(=O)CC2(CC(=O)O)CCCC2)C1	inactive
O=C(Nc1ccccc1)c1nc2c(o1)CCN(Cc1cccc(Cl)c1)CC2	10.1 µM (active)
O=C(/C=C/c1ccccc1)Nc1cc(-c2nc3cc(Cl)ccc3o2)ccc1Cl	inactive
O=C(NCc1ccccc1)C1CCN(C(=O)c2ncn3c2COC(c2ccccc2)C3)CC1 (configuration not stated)	2.21 µM (active)
Oc1ccc(-c2nc(C3CC3)nc3c2CCN(Cc2cccc(F)c2)CC3)cc1	inactive
CCN(c1ncnc2c1cnn2-c1ccc(C)cc1)C1CCCCC1	0.881 µM (active)
CCNC(=O)C1C(c2cccc(NC(=O)c3ccc(OC)cc3)c2)OC(=O)N1Cc1ccc(C)cc1 (configuration not stated)	3.94 µM (active)
Cc1cccc(-c2cccc(NC(=O)C3CCCN(C(=O)CC(F)(F)F)C3)c2)c1 (configuration not stated)	inactive
COc1ccc(-c2nc3ccccc3s2)cc1NC(=O)COc1ccccc1C	inactive
Cc1ccc(-c2nc(C(=O)N3CCN(c4ccccn4)CC3)no2)cc1	7.85 µM (active)
CC(=O)NC1(C)CN(Cc2ccc(-c3ccc4c(ccn4C)c3)s2)C1	2.86 µM (active)
COc1ccc(CC(=O)Nc2ccc(-c3nc4ccccc4s3)c(C)c2)cc1	inactive
COc1ccc(C)cc1NC(=O)Nc1cccc(-c2ccc(N3CCCCC3)nn2)c1	1.11 µM (active)

Compound	Potency
COc1ccc(-c2ncc3c(n2)OCCN(CC2CC2)C3=O)cc1	8.05 µM (active)
COc1ccccc1OC1(C(=O)O)CCN(c2ncnc3nc[nH]c23)CC1	inactive
CC(=O)Nc1ccc(NC(=O)CCCc2nc(-c3ccc(C(C)(C)C)cc3)no2)cc1	4.95 µM (active)
O=C([C@@H]1C[C@@H](O)[C@H](O)[C@@H]2NC(=S)N(c3ccc(OC(F)(F)F)cc3)[C@@H]21)N1CCCCC1	inactive
Cc1c(NC(=O)C(C)(C)C)cccc1-c1nc2ccccc2s1	5.56 µM (active)
Cc1ccc(Cl)cc1-n1ncc2c(N3CCC(C(N)=O)CC3)ncnc21	inactive
Cc1ccc(C(=O)Nc2ccc(-c3nc4ccccc4s3)c(O)c2)cc1	inactive
OCC1CCCN(c2ncnc3c2cnn3-c2ccccc2)C1 (configuration not stated)	0.394 µM (active)
Cc1cc(C)n(CCC(=O)N2CCC(Cc3noc(C4CC4)n3)C2)n1 (configuration not stated)	inactive
O=C(Nc1nc2c(s1)CCCC2)c1ccccc1F	0.556 µM (active)
Fc1ccc(Nc2nc(-c3ccccc3F)no2)cc1	9.89 µM (active)
CCC(CC)c1nn2cc(-c3ccccc3)nc2s1	0.881 µM (active)
O=C(NCC1CC1)C1CCN(C(=O)c2ncn3c2COC(c2ccccc2)C3)CC1 (configuration not stated)	7 µM (active)
COc1cccc(-c2nc3ccc(-c4ccc5c(c4)OCO5)cc3o2)c1OC	2.48 µM (active)
OCCN1CCN(c2nc(N3CCCCC3)c3cnn(-c4ccc(Cl)cc4)c3n2)CC1	inactive
COc1ccc(C(=O)Nc2onc3c2CCCC3)cc1	1.97 µM (active)
CN(CCc1cn[nH]c1)c1ccc(-c2nc(-c3ccccc3F)no2)cn1	3.13 µM (active)
O=C(NCc1ccc(F)c(Cl)c1)C1CCN(C(=O)c2ncn3c2COC(c2ccccc2)C3)CC1 (configuration not stated)	3.51 µM (active)
